From PubChem BioAssay AID463173 (ICCB-Longwood Screening Facility, Harvard Medical School, 2010)
Out of some 52,000 compounds screened, about 1,700 (3.3%) were called active. What follows is part of a selection rich in actives, with near analogues and random picks from the rest. A number with no mark means an inactive call. Cut-off read from the data, not from the text of the source: active = survival mostly below about 52% (no sharp cut-off); inactive = mostly above about 56%.

The compounds below were run on Wild type (assay: growth inhibition of S. aureus wild type versus tarO mutant, primary screen, teichoic acid synthesis inhibitors, RN4220, OD600 (AID 463173)). Conditions: S. aureus RN4220 wild type/DeltatarO growth, OD600, 18 h, active compounds read low, screened at 18.75 µg/mL (by protocol).
In the case of `COc1ccc(C2=NN(C(C)=O)C(c3cn(-c4ccccc4)nc3-c3cccs3)C2)cc1` (configuration not stated), the survival is reported as 127%. `COc1ccc(OCC(=O)N2CCN(C(=O)c3cccc(OC)c3)CC2)cc1` showed a survival of 88%. For `CC(C)C(=O)N1CCN(c2ccc(NC(=O)c3ccccc3)cc2)CC1`, the survival was 95%. Compound `CCOc1cc(CNC(=O)c2ccc(Cn3c(=O)c4cccn4c4cccnc43)cc2)ccc1OC` has a survival of 86%. For `COC(=O)COc1ccc(Oc2nc(NC(C)(C)C)nc(N(C)C)n2)nn1`, the survival was 85%. For `CCCn1c2ccccc2c2cnn(CC(=O)N(CCCOC(C)C)Cc3ccco3)c(=O)c21`, the survival was 76%. Compound `Cn1c(=O)c(=O)n(C)c2cc(N3CCOCC3)c(NS(=O)(=O)c3ccc(F)c(Cl)c3)cc21` has a survival of 63%. `CC(=O)c1ccc(S(=O)(=O)Nc2ccc(-c3cn4c(C)csc4n3)cc2)cc1` was tested, and the survival was -6% (active). For `Cc1cc(C)c2c(c1)NC(=O)C2(O)c1c[nH]c2ccccc12` (configuration not stated), the survival was 97%. Work on `O=C1OC(c2ccccc2)=C/C1=C/N1CCOCC1` yielded a survival of 116%. For `CCn1c(SCC(=O)Nc2ccccc2C(=O)OC)nc2ccsc2c1=O`, the survival was 83%. For `Cc1c(C(=O)N(C)C)sc2c1c(=O)n(-c1ccccc1C(F)(F)F)c(=O)n2Cc1ccccc1C#N`, the survival was 66%. Work on `Cc1cc(Br)ccc1NC(=O)c1cc2c(s1)-c1ccccc1SC2` yielded a survival of 78%. Work on `COc1cc(-c2ccno2)ccc1S(=O)(=O)N1CCN(c2ccccc2)CC1` yielded a survival of 71%. `CCOC(=O)c1sc(NC(=O)c2cc3nc(-c4ccccc4)cc(C(F)(F)F)n3n2)c(C(=O)OCC)c1C` gave a survival of 63%. For `Cc1cc2ccccc2n1-c1ccc(C(=O)N2CCC(C(=O)NCc3ccc(Cl)cc3)CC2)s1`, the survival was 63%. With `CNS(=O)(=O)c1cn(CC(=O)N2CCN(c3ccc(C(C)=O)cc3)CC2)cc1S(=O)(=O)NC` the survival was 10% (active). Compound `CCOc1ccc(-c2nc(CSCC(=O)N3CCN(c4ccc(F)cc4)CC3)c(C)o2)cc1` has a survival of 113%. `CCOC(=O)c1ccc(NC(=O)CC2Nc3ccccc3NC2=O)cc1` (configuration not stated) showed a survival of 62%. `O=C(CSc1nccn1Cc1ccc(F)cc1)NC1CCCC1` showed a survival of 68%. Compound `CCN(CC)CCN(C(=O)c1ccco1)c1nc2c(C)cccc2s1` has a survival of 98%. `CCCCOc1ccc(CNC(=O)c2cnc3sc(N4CCCCCC4)nn3c2=O)cc1` gave a survival of 91%. In the case of `O=C(/C=C/c1ccc(Cl)cc1)N1CCC(c2nc3ccccc3o2)CC1`, the survival is reported as 120%. `CCc1ccc(S(=O)(=O)c2cnc3ccc(OC)cc3c2N2CCCC(C)C2)cc1` (configuration not stated) was tested, and the survival was 2% (active). `CCOc1ccc(-n2c(SCC(=O)NCc3ccco3)nc3c([nH]c4ccccc43)c2=O)cc1` was tested, and the survival was 10% (active). `Cc1ccc(C2=NN(CC(=O)NCCN(CC(C)C)CC(C)C)C(=O)CC2)cc1` showed a survival of 129%. Compound `COc1ccc(CNC(=O)CCc2c(C)nn(-c3ccc(N4CCCCC4)nn3)c2C)c(OC)c1` has a survival of 64%. `CC(C)c1ccc(NC(=O)CN2C(=O)COc3ccc(S(=O)(=O)N4CCCCCC4)cc32)cc1` gave a survival of 109%. In the case of `O=C(Nc1ccc2nc(-c3ccccc3)[nH]c2c1)c1ccco1`, the survival is reported as 1% (active). Work on `O=C(CS(=O)(=O)c1cccc2nsnc12)N1CCN(c2ccc(F)cc2)CC1` yielded a survival of 97%. `Cc1ccc(S(=O)(=O)NCC(c2ccc(N(C)C)cc2)N2CCOCC2)cc1` (configuration not stated) showed a survival of 65%. With `CCc1ccc(-c2[nH]c3c(c2-c2c(-n4cccc4)n(C)c(=O)n(C)c2=O)c(=O)n(C)c(=O)n3C)cc1` the survival was 105%. Work on `Cc1ccc(N2CCN(S(=O)(=O)c3ccc4oc(=O)c5ncn(C)c5c4c3)CC2)c(C)c1` yielded a survival of 121%. For `COc1ccc(N2CCN(C(=O)Cc3c(C(=O)O)c(C)cn3C)CC2)cc1`, the survival was 14% (active). Work on `COc1cccc(OCc2nnc(SCC(=O)O)o2)c1` yielded a survival of 98%. Work on `COc1ccc(-c2c3c(=O)n(C)c(=O)n(C)c3c3c(C)nc4ccccc4n23)cc1` yielded a survival of 74%. With `CCC(CC)C(=O)Nc1cc(-c2cccc(C)c2)nn1-c1ccccc1` the survival was 69%. In the case of `CCCNC(=O)CCSc1nc(-c2ccc3c(c2)OCO3)cc(C(F)(F)F)n1`, the survival is reported as 84%. In the case of `CCCNC(=O)C1CCC(Cn2c(=O)c3sccc3n(CC(=O)N(CC)CC)c2=O)CC1` (configuration not stated), the survival is reported as 128%. For `CC(C)(C)NC(=O)C1CC(=O)OC1(C)C` (configuration not stated), the survival was 107%. With `Cc1ccc2nc(-c3ccc(F)cc3)c(NC(C)(C)CC(C)(C)C)n2c1` the survival was 14% (active). With `CCOc1ccc(NS(=O)(=O)c2ccc3[nH]cc(C(=O)N(C)Cc4ccccc4)c(=O)c3c2)cc1` the survival was 1% (active). Compound `Cc1ccc(N2CCN(C(=O)C3CCN(c4ncnc5c4nc4n5CCCCC4)CC3)CC2)c(C)c1` has a survival of 55%. `COc1cc(Cl)c(C)cc1NC(=O)c1cnc2c(-c3cccc(C)c3)c(C)nn2c1C` was tested, and the survival was 14% (active). With `CNC(=O)N(O)C1N(c2ccccc2)C(=S)SC1(C)C` (configuration not stated) the survival was 109%. For `Cc1ccc(-c2nc3ccccn3c2Nc2ccccc2C)s1`, the survival was 11% (active). Work on `COc1ccc(CC(=O)NCCS(=O)(=O)N2CCN(c3ccccc3F)CC2)cc1OC` yielded a survival of 66%. Work on `CCOC(=O)c1c(C)oc2nc(C)nc(Nc3cc(C)ccc3OC)c12` yielded a survival of 85%. In the case of `Cc1cc(C)cc(NC(=O)CSc2nncn3c2cc2occc23)c1`, the survival is reported as 66%. `COc1ccc(S(=O)(=O)c2c(C)c(NS(=O)(=O)c3ccccc3)cc(C)c2O)cc1` gave a survival of 90%. For `Cc1ccc(NCC(=O)N=Nc2c(O)[nH]c3ccccc23)cc1`, the survival was 114%. `Cc1ccc(CNC(=O)c2ccc3c(c2)N(Cc2cccc(Cl)c2)C(=O)CS3)cc1` gave a survival of 70%. Work on `O=C(Nc1ccc(Cl)cc1C(F)(F)F)c1cc(S(=O)(=O)NCc2ccccc2)ccc1F` yielded a survival of 134%. `Cc1ccc(-c2cc3ncc4c(n3n2)-c2cc(Cl)ccc2OC4)cc1` showed a survival of 97%. `CCOC(=O)c1cnc2c(C)cccc2c1Nc1ccc(OC(C)C)cc1` was tested, and the survival was 3% (active). `Cc1ccc(COC(=O)c2[nH]c3c(c2C)C(=O)CC(c2ccc(Cl)cc2)C3)cc1` (configuration not stated) gave a survival of 84%. For `COc1ccc(S(=O)(=O)N(CCc2ccccc2)CC(=O)NCc2ccc(C)cc2)cc1`, the survival was 67%.
